Measured values reported in ChEMBL document CHEMBL4513216, “Probing the Open Global Health Chemical Diversity Library for Multistage-Active Starting Points for Next-Generation Antimalarials” (ACS Infect Dis, 2020).
In all, about 69,000 compounds went through this assay and about 8,600 (12%) showed an effect of 50% or more. The sample as a whole holds a higher share of strong results than the screen did.

What follows are molecules tested on Plasmodium berghei (assay: Screen against P. berghei liver stage (PbLuc), transformed with Luciferase, at 10uM). Conditions: tested at 10 uM.
Format: functional, HepG2
CN(Cc1ccccc1)C(=O)CCNS(=O)(=O)c1cccnc1 gave an INHIBITION of -17.6%. CN(C)c1ccc(CN2CCN(c3ccc(C#N)cc3)C(=O)C2)cn1 was tested, and the INHIBITION was 18.9%. With CS(=O)(=O)NCC1CCCN(C(=O)Nc2ccccc2F)C1 (centres undefined) the INHIBITION was 4.1%. Cc1ccc(C(=O)N2Cc3c(CN4CCCCC4)nn(C)c3C2)cc1F showed an INHIBITION of -31%. In the case of Cc1noc(C)c1CN(Cc1ccccc1)C(C)C, the INHIBITION is reported as 60.2%. Cn1cc(CC(=O)N2CCCC(c3ccn[nH]3)C2)cn1 (centres undefined) showed an INHIBITION of 5.11%. In the case of Cc1n[nH]c2ncc(CNC3CCCN(c4ncccn4)C3)cc12 (centres undefined), the INHIBITION is reported as 73.5%. In the case of COCCN1CCC2(CCN(Cc3cccs3)CC2)C1=O, the INHIBITION is reported as -3.12%. CN(C)S(=O)(=O)c1csc(C(=O)N2CCSCC2)c1 showed an INHIBITION of 65.6%. In the case of COCCNC(=O)[C@H]1C[C@@H]2CCN(Cc3ccncc3)C[C@H]2O1, the INHIBITION is reported as -1.36%. Cc1ccc(C(=O)NC2CCN(C(=O)NCc3ccccn3)CC2)o1 was tested, and the INHIBITION was -4.16%. c1cncc(CN2CCc3ncnc(C4CC4)c3CC2)c1 was tested, and the INHIBITION was 6.72%. With COCCN1CCC2(CC1)CC(c1cccnc1)CO2 (centres undefined) the INHIBITION was 16.4%. CC1N(CC2CC2)C(=O)COC12CCN(C(=O)c1ccno1)CC2 (centres undefined) was tested, and the INHIBITION was 11.3%. Cc1nn(C)c(N(C)C)c1CNCCC(=O)NC1CCCC1 gave an INHIBITION of 64.8%. O=C(C1CN(CC2CCOCC2)CC12CCOCC2)N1CCCC1 (centres undefined) was tested, and the INHIBITION was 29.8%. With CC(C)c1nnc2n1CCN(Cc1nc3c(F)cccc3[nH]1)C2 the INHIBITION was -65%. In the case of Cc1cccc(CN2CCc3c(nc(N4CCCCC4C)[nH]c3=O)C2)n1 (centres undefined), the INHIBITION is reported as 18.2%. COc1cc(/C=C/c2ncc(C(=O)O)s2)cc(Cl)c1OC gave an INHIBITION of 41.5%. CC1(C)OCC(CNC(=O)c2cnn(-c3cccc(Cl)c3Cl)c2N)O1 (centres undefined) was tested, and the INHIBITION was -101%. In the case of O=c1[nH]nc2c(S(=O)(=O)N3CCCCCC3)cccn12, the INHIBITION is reported as -15.2%. Cc1ccc(C)c(NC(=O)N(C)Cc2cnn(C)c2)c1 was tested, and the INHIBITION was 39.8%. With CCN1CC[C@@]2(C(=O)N(C)C)CCN(S(=O)(=O)c3ccccc3)CC[C@@H]12 the INHIBITION was -89.8%. Molecule COc1cc(C(F)(F)F)sc1C(=O)O has an INHIBITION of 20.8%. In the case of COC(C)(C)CC(C)NCc1cn2ccccc2n1 (centres undefined), the INHIBITION is reported as 8.38%. Work on O=C(CCc1cscn1)N1CCCC(n2cncn2)C1 (centres undefined) yielded an INHIBITION of 31.8%. Work on Cc1cncc(C(=O)N2CCc3ncc(Cn4cccn4)n3CC2)c1 yielded an INHIBITION of 10.5%. CC(C)n1cc(N2CC(C(=O)N3CCC(C(N)=O)CC3)CC2=O)cn1 (centres undefined) showed an INHIBITION of -23.5%. CCC(NC(=O)c1nn(C)cc1C(=O)O)c1ccccc1 (centres undefined) gave an INHIBITION of 15.9%. COc1ccc(NC(=O)N2CCCCC2c2ncc[nH]2)cc1 (centres undefined) gave an INHIBITION of 11.2%. With CCC1=N[C@@]2(CC[C@@H]3CN(Cc4ccccc4C)C[C@@H]32)C(=O)N1 the INHIBITION was 37.8%. Cn1c(C(=O)N2CCOCC2)nc2c1CCN(c1ncccn1)C2 was tested, and the INHIBITION was 14.2%. For Cc1nc2cc(O)nn2c(C)c1CCC(=O)N(C)Cc1cscn1, the INHIBITION was -16.6%. For CCn1nc(C)c2nn(CC(=O)NC3CCSCC3)cc21, the INHIBITION was 25.4%. For Cc1cs/c(=N\C(=O)Cn2nc(N3CCSCC3)ccc2=O)[nH]1, the INHIBITION was 10.1%. Molecule CCC(O)CNc1nccc(-c2ccc(C)nc2C)n1 (centres undefined) has an INHIBITION of -8.9%. Work on CC(CNC(=O)c1ccncc1F)Oc1ccc(F)cc1 (centres undefined) yielded an INHIBITION of 28.2%. For CCc1nnc2n1CCN(C(C(=O)NC1CC1)c1ccc(F)cc1)C2 (centres undefined), the INHIBITION was 2.61%. COc1ncccc1CNC(=O)c1cnc(C)cn1 was tested, and the INHIBITION was -7.7%. Work on Cn1cc(CN2CCc3c(nc(-c4ccccn4)[nH]c3=O)C2)cn1 yielded an INHIBITION of 26.7%. For CCOCC(=O)N1C[C@@H]2CCN(c3cnccn3)C[C@@H]2C1, the INHIBITION was 32.1%. With COc1c(C2CCCN2CC(=O)N2CCCCC2)c(C)nn1C (centres undefined) the INHIBITION was 8.12%. For NS(=O)(=O)N1CCc2ccc(NC(=O)Cc3ccccc3F)cc21, the INHIBITION was 54.4%. CCCS(=O)(=O)N1CCN(c2cc(-n3cccc3)nc(C)n2)CC1 gave an INHIBITION of 34.5%. Work on CN(Cc1cccnc1)C1CC2(CCN(Cc3cccnc3)CC2)C1 yielded an INHIBITION of 70.7%. For CCOc1cccc(C(=O)Nc2ccn(CC)n2)c1, the INHIBITION was -35.4%. In the case of CS(=O)(=O)c1ccc(OCCCN2CCc3cncnc3C2)cc1, the INHIBITION is reported as 31.2%. CN(Cc1cccnc1)[C@@H]1CN(C(=O)c2ccno2)[C@@H]2CCCO[C@H]12 was tested, and the INHIBITION was 50.3%. For COc1cccc(OCCn2c(C)c(C)oc2=O)c1, the INHIBITION was 31.4%. For CC(=O)N(Cc1ncc(C(C)C)o1)C1CCN(CC2CCC2)C1 (centres undefined), the INHIBITION was 32.65%. COCC(=O)N1CCC2(CC1)CN(c1ncccn1)CCO2 showed an INHIBITION of 57.9%. Molecule CN(C)c1ccc(C(=O)N2CCCN(Cc3cscn3)CC2)nn1 has an INHIBITION of -31.8%. CSc1nccn1-c1cccc(C(=O)NCC(F)(F)F)c1 gave an INHIBITION of 18.2%. With OCc1n[nH]c(-c2ccc(F)cc2)n1 the INHIBITION was -17%. Cc1cccc2c(CCNS(=O)(=O)C3CCOC3)c[nH]c12 (centres undefined) gave an INHIBITION of 39.2%. In the case of CC1(C)CNC(=O)c2nc(-c3ccccc3)[nH]c2C1, the INHIBITION is reported as 18.8%. Molecule CC(C)CN(C)S(=O)(=O)c1ccc(Cl)cc1C#N has an INHIBITION of -10.4%. Cc1cc(C)n(C2CN(CC(O)c3ccc(C(F)(F)F)cc3)C2)n1 (centres undefined) showed an INHIBITION of -24.2%. Work on CC(C)N1CCC2(CC1)NC(=O)c1cc(Br)ccc1-n1nnnc12 yielded an INHIBITION of 58.2%. Molecule Cc1cccc(-c2ccc3nc(C4CCN(CC5CC5)CC4)nn3c2)c1 has an INHIBITION of 46.8%. In the case of Cn1cnc2c1CCN(Cc1csc(-c3ccccc3F)n1)C2, the INHIBITION is reported as 70.7%. In the case of Cc1cccc(N2CCCN=C2NC(=O)c2cccc(Cl)c2)c1, the INHIBITION is reported as -25.5%. In the case of COc1ccc(CNc2cnn(C)c(=O)c2Cl)cc1, the INHIBITION is reported as 52.3%. In the case of Cn1nc(C(=O)N2CCOCC2)c2c1CN(CC1CC1)C2, the INHIBITION is reported as 48.4%. In the case of CCc1oc(C(=O)NC(C)Cc2cnccn2)cc1CN1CCCC1 (centres undefined), the INHIBITION is reported as 30%. With Cc1nc(C)c(C(=O)N2Cc3ccccc3OCC2Cn2ccnc2)o1 (centres undefined) the INHIBITION was 25.8%. C[C@@H]1CN(CCc2ccccc2)C[C@]12CCN(CC(=O)N(C)C)C2=O gave an INHIBITION of -29.5%. Cc1ccc2c(c1)c(Sc1ccccc1)c(CC(=O)O)n2C was tested, and the INHIBITION was 12.8%. For Cc1cnn(CC2CCCCN2C(=O)c2csc(C)n2)c1 (centres undefined), the INHIBITION was 23.5%. Cc1ccc(N2CCCC(NCC(=O)NC(C3CC3)C3CC3)C2)nn1 (centres undefined) showed an INHIBITION of -6.44%. For O=C1NC(C(=O)NCc2cccnc2Oc2ccccc2F)CO1 (centres undefined), the INHIBITION was -12.1%. For O=C(c1cccn1Cc1cccs1)N1CCC(C(=O)N2CCCC2)CC1, the INHIBITION was 11.6%. CCn1ncc2c1CCCC2NCc1ccc(OC)cc1OC (centres undefined) showed an INHIBITION of 42%. Cc1nnc(Nc2cccc(C3CCCN(Cc4ncc[nH]4)C3)n2)s1 (centres undefined) showed an INHIBITION of 62.9%. In the case of CN(C)S(=O)(=O)NCC1OCCc2cn(CC3CCOCC3)nc21 (centres undefined), the INHIBITION is reported as 20.1%. With Cc1cc(Cl)ccc1-n1ncc(C(=O)N(C)CCc2ccccn2)c1N the INHIBITION was 29.3%. Work on CC(C)c1nnc2n1CCN(CCC(=O)Nc1sccc1C#N)C2 yielded an INHIBITION of 5.7%. Work on CNC(=O)[C@@]12CCO[C@@H]1CCN(S(=O)(=O)c1ccccc1F)C2 yielded an INHIBITION of 52%. In the case of COCC(=O)N1CCC2(CC1)CC(N1CCOCC1)c1ccc(C)cc12 (centres undefined), the INHIBITION is reported as -24.8%. For O=c1ccc2c(n1Cc1cccnc1)CCC(NCc1cccnc1)C2 (centres undefined), the INHIBITION was -2.03%. Molecule Cn1cnc2c1C(C(=O)N1CCOCC1)N(C(=O)c1ccccc1)CC2 (centres undefined) has an INHIBITION of -31.6%. Molecule c1nc(N2CCCC2)ncc1CN1CCCC(CN2CCCCC2)C1 (centres undefined) has an INHIBITION of 21.1%. Molecule CC(C)OCc1nn(C)c2c1CCN(CC1CC1)C2 has an INHIBITION of 32.5%. In the case of O=c1cc(CNCc2ccc3c(c2)OCO3)nc2ccc(Br)cn12, the INHIBITION is reported as 28%. Cc1cnn(CC2CCCCN2C(=O)Cc2c(C)nn(C)c2C)c1 (centres undefined) gave an INHIBITION of 7.08%. COc1ccc(OC)c(CNc2c(O)c(=O)c2=O)c1 was tested, and the INHIBITION was 47.4%. CC(C)c1nn(C)c(N2CCOCC2)c1CNCc1nncn1C gave an INHIBITION of -18.9%. Work on COc1ccc(NC(C)C(=O)NCCc2cccs2)cc1F (centres undefined) yielded an INHIBITION of 38.5%. For COc1ccc(CC(=O)N2CCCCC2Cn2cccn2)cc1 (centres undefined), the INHIBITION was -8.11%. With COc1ncccc1CNC(=O)N1CCC(CN2CCOCC2)CC1 the INHIBITION was 29.4%. O=S(=O)(c1cccs1)N1Cc2nc(CN3CCCCC3)oc2C1 gave an INHIBITION of 19.5%. CNc1nc2c(s1)C(c1c(Cl)cccc1Cl)CC(=O)N2 (centres undefined) was tested, and the INHIBITION was 15%. Work on COC(=O)CC(NC(=O)c1cccc(N2CCCC2=O)c1)c1cccs1 (centres undefined) yielded an INHIBITION of 62.8%. COc1ccc2c(c1)C1(CCN(Cc3cnn(C)c3)CC1)N(C)CC2 gave an INHIBITION of -72%. Work on Cc1c(C)n(Cc2ccncc2)c2nc3c(c(N)c12)CCCC3 yielded an INHIBITION of 44.1%. For Cn1cccc1-c1cc(C(=O)NCCCc2csc(N)n2)[nH]n1, the INHIBITION was 35%. O=C(C1=CCCC1)N1CC[C@]2(C[C@H](OCc3cccnc3)CO2)C1 was tested, and the INHIBITION was 16.9%. Molecule CN(C)Cc1cc(-c2nccn2CCc2cccnc2)ccc1O has an INHIBITION of 31.3%. With CNc1cc(C)nc(N2Cc3cnn(Cc4ccc(F)cc4)c3C2)n1 the INHIBITION was 75.1%. With CS(=O)(=O)N1Cc2ccccc2C2(CCN(C(=O)c3ccno3)CC2)C1 the INHIBITION was 55.7%. Molecule CN1C[C@H]2N(c3ncccn3)CCC[C@@]2(C(=O)NCC2CC2)C1 has an INHIBITION of 67.5%. For COc1ccc2c(c1)C1(CCN(Cc3cccnc3)CC1)N(C)CC2, the INHIBITION was -27.4%. For Cc1ccc(NC(=O)c2cnc(N3CCN(C)CC3)nc2C)cc1C, the INHIBITION was 43.8%. For Cc1cc(CN2CCN(C(=O)NCc3cccs3)CC2)no1, the INHIBITION was -43.5%.
